Results taken from PubChem BioAssay (NCI).
About 83,000 compounds went through this panel and 20% of them were active in at least one assay; those are over-represented in the sample as a whole.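 In brief: 96-well plates, 48 h treatment, single concentration, percent growth endpoint.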 The source made the active and inactive calls. Rule for the calls: active = growth percent below 10; inactive = the rest.

Experiments:
Experiment in all cases: NCI-60 one-dose screen, 48 h (100 = growth as untreated, 0 = no growth, -100 = all killed)
Conditions in all cases: 10 µM unless noted
NCI-H23 lung = test system: NCI-H23 lung
NCI-H226 lung = test system: NCI-H226 lung
NCI-H322M lung = test system: NCI-H322M lung
HOP-62 NSCLC = test system: HOP-62 NSCLC
NCI-H460 lung = test system: NCI-H460 lung
NCI-H522 lung = test system: NCI-H522 lung
A549/ATCC NSCLC = test system: A549/ATCC NSCLC
786-0 renal = test system: 786-0 renal
COLO 205 colon = test system: COLO 205 colon
HOP-92 NSCLC = test system: HOP-92 NSCLC

Measured: growth

CCN(CC)Cc1c(-c2cccc(OC(F)(F)F)c2)[nH]c2ccc(N3CCCC3)cc2c1=O
inactive: NCI-H23 lung 92.9% | NCI-H226 lung 96.1% | NCI-H322M lung 87.3% | HOP-62 NSCLC 103% | NCI-H460 lung 97.5% | NCI-H522 lung 87.5% | A549/ATCC NSCLC 99% | 786-0 renal 98.6% | COLO 205 colon 103%

CCc1ccc(NC(=O)N[C@@H](Cc2cccc(C)c2)C(=O)N[C@@H]2C(=O)N3CCC[C@H]3C(=O)N3CCCC[C@H]3C(=O)N[C@@H](CO)C(=O)N3C[C@H](C)C[C@H]3C(=O)O[C@H]2C)c(F)c1
inactive: NCI-H23 lung 34.4% | NCI-H322M lung 49.9% | HOP-62 NSCLC 30.5% | NCI-H460 lung 12.5% | NCI-H522 lung 21% | A549/ATCC NSCLC 27.9% | 786-0 renal 40.8%
active: NCI-H226 lung -4.68% | COLO 205 colon -36%

NS(=O)(=O)c1ccc(Nc2nc(N/N=C/c3ccc(C(F)(F)F)cc3)nc(Nc3ccccc3)n2)cc1
inactive: NCI-H23 lung 52.8% | NCI-H226 lung 36.7% | NCI-H322M lung 52.6% | HOP-62 NSCLC 38% | NCI-H460 lung 14.6% | NCI-H522 lung 38% | A549/ATCC NSCLC 27.6% | COLO 205 colon 29.3%
active: 786-0 renal -3.55%

COCCC[C@H]1O[C@@](O)([C@H](C)[C@@H]2CC(OC)C(O)/C=C(C)/C=C(C)/C=C(\C)C(OC3O[C@@H](C)[C@H](O)C(O)[C@@H]3O)C(C)/C=C(C)/C=C(OC)/C=C(\C)C(=O)O2)C(OC)C(O)[C@]1(C)O[C@H]1C[C@@H](O)[C@H](O[C@H]2C[C@](C)(O)[C@H](O)C(C)O2)C(C)O1 (some centres undefined)
inactive: NCI-H23 lung 41.2% | NCI-H226 lung 38.2% | NCI-H322M lung 97.4% | HOP-62 NSCLC 68.9% | NCI-H460 lung 52.1% | NCI-H522 lung 34.2% | A549/ATCC NSCLC 40% | 786-0 renal 73.1% | COLO 205 colon 40.4%

COc1ccc(N2C(=O)c3cc(OC)c(OC)cc3NC2SCc2ccccc2)cc1 (centres undefined)
inactive: NCI-H23 lung 107% | NCI-H226 lung 102% | NCI-H322M lung 104% | HOP-62 NSCLC 107% | HOP-92 NSCLC 112% | NCI-H522 lung 95.2% | A549/ATCC NSCLC 110% | 786-0 renal 117% | COLO 205 colon 109%

O=C(NCCCNc1cc(-c2cn(-c3ccccc3)nc2-c2cccc(O)c2)ccn1)Nc1cc(C(F)(F)F)cc(C(F)(F)F)c1
inactive: NCI-H23 lung 83.2% | NCI-H226 lung 79.6% | NCI-H322M lung 90.3% | HOP-62 NSCLC 78.2% | HOP-92 NSCLC 52% | NCI-H522 lung 89.5% | A549/ATCC NSCLC 67.1% | 786-0 renal 63.2% | COLO 205 colon 80.4%

COc1ccc(C2C(C#N)=C(N)Oc3c2sc2ccc(C)cc32)cc1 (centres undefined)
inactive: NCI-H23 lung 43.7% | NCI-H226 lung 34.9% | NCI-H322M lung 71.8% | HOP-62 NSCLC 30.1% | HOP-92 NSCLC 72.1% | A549/ATCC NSCLC 45.6% | 786-0 renal 42% | COLO 205 colon 36.8%
active: NCI-H522 lung -34.3%

O=C(N/N=C\c1ccc(Cl)cc1)c1ccc2nc(-c3ccc(Br)cc3)[nH]c2c1
active: NCI-H23 lung -36% | NCI-H226 lung 9.5% | HOP-62 NSCLC -42.5% | HOP-92 NSCLC -3.66% | A549/ATCC NSCLC -51.7% | 786-0 renal -73.7%
inactive: NCI-H322M lung 41.3%

COc1ccc(NC(=O)[C@H](C)NC(=O)OC(C)(C)C)cc1C(=O)Nc1cccc(-c2cc(=O)c3c(OC)c(OC)c(OC)cc3o2)c1
active: NCI-H23 lung -24.8% | NCI-H322M lung -0.408% | HOP-62 NSCLC -17.5% | HOP-92 NSCLC -50% | NCI-H522 lung -46.4% | A549/ATCC NSCLC 7.37% | 786-0 renal 0.528% | COLO 205 colon -70%
inactive: NCI-H226 lung 16%

CCCCCCNC(=O)Oc1ccc(/C(=C(\C)c2ccc(Cl)cc2)c2ccc(OCCN(C)C)cc2)cc1
inactive: NCI-H23 lung 76.3% | NCI-H226 lung 101% | NCI-H322M lung 78.1% | HOP-62 NSCLC 75.5% | HOP-92 NSCLC 38.4% | NCI-H522 lung 83.5% | A549/ATCC NSCLC 72.7% | 786-0 renal 39.8% | COLO 205 colon 11.6%

Oc1ccc(-c2nnc(SCc3ccc(O)c4ncccc34)n2-c2ccccc2)cc1
active: HOP-92 NSCLC 4.59% | NCI-H522 lung -4.72% | A549/ATCC NSCLC 6.81%
inactive: NCI-H23 lung 19.3% | NCI-H226 lung 15.4% | NCI-H322M lung 19.2% | HOP-62 NSCLC 19.3% | 786-0 renal 19.1% | COLO 205 colon 28.2%

CCOC(=O)c1c(Nc2ccccc2)nn2c(-c3ccc(OC)c(OC)c3)ccnc12
inactive: NCI-H23 lung 70.8% | NCI-H226 lung 54.9% | NCI-H322M lung 92.5% | HOP-62 NSCLC 72.7% | NCI-H522 lung 69.3% | A549/ATCC NSCLC 52.6% | 786-0 renal 37.6% | COLO 205 colon 55.7%
active: HOP-92 NSCLC 5.27%

COc1cc(/C=C/C(=O)c2ccc(N3CCN(C)CC3)cc2)ccc1F
inactive: NCI-H23 lung 84.4% | NCI-H226 lung 67.3% | NCI-H322M lung 84.2% | HOP-62 NSCLC 86.4% | HOP-92 NSCLC 54.3% | NCI-H522 lung 97.2% | A549/ATCC NSCLC 76.7% | 786-0 renal 88.4% | COLO 205 colon 64.9%

C#C[C@]1(O)CC[C@H]2[C@@H]3CC=C4c5sc(-c6ccc(OC)cc6)nc5CC[C@]4(C)[C@H]3CC[C@@]21C
inactive: NCI-H23 lung 73.7% | NCI-H226 lung 69.3% | NCI-H322M lung 74.5% | HOP-62 NSCLC 70.8% | HOP-92 NSCLC 102% | NCI-H522 lung 80.6% | A549/ATCC NSCLC 74.7% | 786-0 renal 16.8% | COLO 205 colon 81.9%
